# In PubChem BioAssay (NCI):
# Compounds without any hit were thinned out: in the full panel of roughly 79,000, 15% have a hit. Activity calls are given as the source filed them. Cut-off read from the data, not from the text of the source: active = growth inhibition above about 70%; inactive = the rest.
# Experiment: NCI Yeast Anticancer Drug Screen. Data for the mlh1 rad18 strain (AID 175)
# Details: S. cerevisiae mlh1 rad18 strain growth inhibition; at 50.0 µM; active compounds read high
# Outline: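 Compound-treated yeast growth, normalised to vehicle controls. Strain bears defined DNA repair mutations.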
row,SMILES,growth inhibition
1,COc1ccc2c(Cc3cc(Cl)ccc3O)cncc2c1O,82.3% (active)
2,Cc1ccc(NNC2=NC(=S)NC(=O)C2)cc1,98.3% (active)
3,CC#CC(=O)Nc1ccccc1CC(c1c[nH]c2ccccc12)c1c[nH]c2ccccc12,53.8% (inactive)
4,COC(=O)c1c2oc3c(C(=O)OC)cccc3nc-2cc(N)c1=O,22.5% (inactive)
5,CCCCCC(=O)NNc1ccccc1,90.8% (active)
6,CN(C)CCNc1ccc2nnn3c4ccc(O)cc4c(=O)c1c23,33.8% (inactive)
7,COc1ccc2c(c1)C(=O)C[C@@H]1[C@](C)(C#N)CCC[C@]21C,47.7% (inactive)
8,CCC(=O)c1cc2ccccc2c2ccccc12,41.5% (inactive)
9,O=C1OCCCOC(=O)c2cc(ccc2O)OCC#CC#CCOc2ccc(O)c1c2,29.7% (inactive)
10,Nc1nc(Cl)cc(NCC2(CO)CC(CCCc3ccccc3)C2)n1 (stereo not given),-48.1% (inactive)
11,NNC(=S)Nc1ccccc1,8.05% (inactive)
12,CCOC(=O)c1ccc(N=Cc2cc(Cl)cc(Cl)c2O)cc1,84.5% (active)
13,CC(C(=O)N1C(=O)N(C(=O)C(C)C(O)c2ccccc2)C(c2ccccc2)C1c1ccccc1)C(O)c1ccccc1 (stereo not given),91.3% (active)
14,CC(C)(C)CC(C)(C)N[P+](NC(C)(C)CC(C)(C)C)(NC(C)(C)CC(C)(C)C)NC(C)(C)CC(C)(C)C,90.7% (active)
15,C/C(=N\NC(=S)N1CCCC1)c1cnccn1,99.1% (active)
16,N=C(N)c1ccc(OCCCCOc2ccc(N)cc2Cl)cc1,58.6% (inactive)
17,CCCCCC(CN(C)C)C(O)/C=C\c1ccccc1 (stereo not given),68.5% (inactive)
18,CC1(CO)CCCC2(C)C3=C(CCCC3)CCC12 (stereo not given),46.4% (inactive)
19,O=C(CCCl)Nc1cc2ccccc2oc1=O,-2.15% (inactive)
20,O=[N+]([O-])c1ccccc1N=Nc1c(O)[nH]c2cccc(C(F)(F)F)c12,95.1% (active)

row,SMILES,growth inhibition
1,CCCCCCCCC1OC1CCCCCCCC(=O)OCC1CO1 (stereo not given),-40.8% (inactive)
2,CCN(CC)CCNc1ccc(C)c2sc3c(OC)cccc3c(=O)c12,11.8% (inactive)
3,OC(CCN1CCOCC1)c1ccc(Sc2ccccc2)cc1 (stereo not given),97.2% (active)
4,[Cl-].[La+3].[O-]/N=C(\c1ccccc1)c1ccccn1.[O-]/N=C(\c1ccccc1)c1ccccn1.[O-]/N=C(\c1ccccc1)c1ccccn1,59.2% (inactive)
5,COc1ccc(NC(=O)CSC(N)=O)cc1,51.6% (inactive)
6,Fc1cccc(CSc2ncnc3c2ncn3C2CCCS2)c1 (stereo not given),92.5% (active)
7,CC/C(=C(\CC)c1ccc(OCCN2CCOCC2)cc1)c1ccc(OCCN2CCOCC2)cc1,87.8% (active)
8,O=[N+]([O-])c1c(Cl)ccc2nsnc12,99% (active)
9,COc1ccccc1NC(=O)/C(=C\N1C(=O)/C(=C/c2cc(OC)c(OC)c(OC)c2)SC1=S)C(C)=O,49.7% (inactive)
10,O=CNC(CCCC(=O)O)Cc1cc2ccccc2c2ccccc12 (stereo not given),94.5% (active)
11,C=C1CC2(CCCC3(CC(=C)C(=O)O3)C2(C)C)OC1=O (stereo not given),66.6% (inactive)
12,CCOC(=O)Nc1cc(NC(C)/C(=N/O)c2ccccc2)c([N+](=O)[O-])c(N)n1 (stereo not given),44.2% (inactive)
13,O=C(N=Nc1cccc(Cl)c1)NNc1cccc(Cl)c1,85.4% (active)
14,Oc1ccc2c(ccc3ccccc32)c1,99.2% (active)
15,CCc1cccc(C(C)(C)C)c1NC(=S)/N=C/C(C(=O)c1ccccc1)=C(\O)c1ccccc1,75.6% (active)
16,NC(=S)N/N=C/c1cn(CCCl)c2ccccc12,45.9% (inactive)
17,COC1=Nc2ccccc2S(=O)(=O)C=C1,98.3% (active)
18,O=C1C2C3C=CC(C3)C2C(=NS(=O)(=O)c2ccccc2)C2C3C=CC(C3)C12 (stereo not given),72.5% (active)
19,NC(=Nc1ccccc1)c1ccc2c(c1)c1c(n2Cc2ccccc2)CCCC1,99.7% (active)
20,NN=C(CC(O)(C(F)(F)Cl)C(F)(F)Cl)CC(O)(C(F)(F)Cl)C(F)(F)Cl,98.8% (active)
